Our source for the inhibition values is PubChem BioAssay AID1159606 (Sanford-Burnham Center for Chemical Genomics, 2016).

About 7,300 (2%) of roughly 360,000 compounds were called active. The full list was thinned out, with actives kept by preference. Unmarked numbers belong to inactive results. No stated cut-off is given here; in the data, active means inhibition above about 50%; inactive means the rest.

The experiment can be described thus: inhibitors of TWEAK-Fn14 signaling, primary screen, luciferase reporter cells, uHTS (AID 1159606). The note with it: TWEAK-stimulated Fn14 reporter cells, luciferase luminescence, 8 h; at 10 µM; active compounds read high. (Reporter assays use an easily measured gene product as a stand-in for the process of interest.)
In general, inhibition refers to the drop in the measured response relative to a control, in per cent. For `O=C(CSc1cccc2cccnc12)N/N=C/c1cccnc1`, the inhibition was 73.4% (active). `CC(C)=CCN1CCN(Cc2ccc(Oc3ncccn3)cc2)CC1CCO` (stereo unspecified): the inhibition was 14.3%. Then `O=C(Nc1ccc(CSc2ccccc2)cc1)c1ccc(CN2CCOCC2)cc1`, with 62.3% (active); and `N#CC1=C(N)OC2=C(C(=O)CCC2)C1C1CC=CCC1` (stereo unspecified), with 24.8%.

With `COc1ccc2c(c1)C=CC1(O2)N(CCO)c2ccccc2C1(C)C` (stereo unspecified), the inhibition was 86.2% (active).

Consider `COC(=O)c1sc(NC(=O)c2ccc(OC)cc2OC)nc1C`, for which the inhibition was 69% (active). The same measure for `COc1ccc(N2C(=O)CCC(C(=O)Nc3ccccn3)C2c2ccc(OC)c(OC)c2)cc1` (stereo unspecified): 2.83%.

As to `COc1cccc(-c2cc3nc(NCCOc4ccccc4Cl)n(C)c(=O)c3s2)c1`, the inhibition was 15.1%. The same measure for `C/C(=N/NC(=O)CCc1ccccc1)c1ccco1`: -10.4%; for `COc1ccc(/C(N)=N/OC(=O)Cc2ccccc2)cc1`: -44.1%.

Turning to `O=C(C1CCC1)N1CCN(S(=O)(=O)c2ccc([N+](=O)[O-])cc2)CC1`, the inhibition is 4.46%. The same measure for `CC(C)C(C(=O)NC1CCCCC1)N(CC1CCCO1)C(=O)CNS(=O)(=O)c1ccc(F)cc1` (stereo unspecified): 8.87%; for `CCC1OC(C2CC2)CC2=C1C(=O)OC(C)(C)O2` (stereo unspecified): 6.62%; for `Cn1ccc(=Nc2ccc(NC(=O)c3ccc(N=c4ccn(C)c5ccc([N+](=O)[O-])cc45)cc3)cc2)cc1`: 11.6%. Then `COc1cccc(CNc2nc(NCc3cccs3)nc3ccsc23)c1`, with -13.7%; and `CC(C)c1ccc2c(c1)c(SC(C)(C)C)c(CC(C)(C)C(=O)O)n2Cc1ccc(Cl)cc1`, with 79.3% (active). Consider `Cc1csc(NC(=O)CSc2ccc(-c3ccc(F)cc3)nn2)n1`, for which the inhibition was -0.16%. Take `CCOc1cc(/C=N/NC(=O)OC)ccc1OCCSc1ccc(Cl)cc1`: the inhibition is 10.4%. For `c1c2c(cc3sc(N4CCCCC4)nc13)OCCO2`, the inhibition is 98.9% (active). Then `COc1cc(C(O)c2nc(-c3cccc(C(=O)O)c3)cs2)ccc1F` (stereo unspecified), with -19.5%. The same measure for `COc1ccc(S(=O)(=O)N2CCCCC2)cc1NC(=O)c1cc([N+](=O)[O-])ccc1N1CCOCC1`: 0.95%; for `COc1ccc(C(=O)n2nc(C)c(Br)c2C)cc1OC`: -7.65%. Then `c1ccc(-n2ncc3c(N4CCCC4)ncnc32)cc1`, with 62.5% (active).

As for `COC(=O)C(Cc1c[nH]c2ccccc12)NC(=O)CCNC(=O)c1ccco1` (stereo unspecified), the inhibition is -24.2%.

Consider `COCCOC(=O)c1c(C)oc2cc(Br)c(OCC(N)=O)cc12`, for which the inhibition is -6.98%. The same measure for `CC(C)(C)NC(=O)CN(C(=O)c1csnn1)c1ccccc1-c1ccccc1`: -13.7%; for `CCCCN(C)CCNC(=O)C1CCCN(S(=O)(=O)c2cccc3nsnc23)C1` (stereo unspecified): -0.5%.

Turning to `CN1OC[C@@H]2CN(S(=O)(=O)c3cccc4ccccc34)[C@H](c3ccc(N4CCCCC4)cc3)C[C@@H]21`, the inhibition is -7.73%.

Turning to `O=C(OCC(=O)N1CCOCC1)c1ccc(N2CCOCC2)c([N+](=O)[O-])c1`, the inhibition is -16.3%. As to `Cn1c(-c2ccc(C(F)(F)F)cc2)cc2onc(-c3ccccc3)c2c1=O`, the inhibition was 51.4% (active). Take `CCOC(=O)C1CCCCN1Cc1ccc(OC)c(OC)c1OC` (stereo unspecified): the inhibition was -2.28%. Then `CCc1ccc(NC(=O)C(=O)NNC(=O)c2cccs2)cc1`, with -12.2%; and `C=CCN(C(=O)Nc1ccc2c(c1)nc(C)n2C)c1ccccc1`, with -7.06%. The same measure for `CCOC(=O)C1=CC[C@@H](c2ccccc2)N(S(=O)(=O)c2ccc(C)cc2)[C@H]1c1cccc(OC)c1`: 3.81%.

On to `COc1cc(SC)ccc1C(=O)Nc1nc(C)cs1`, for which the inhibition was 102% (active). As for `CCCCCCc1cc2cc(-c3nnc(-c4ccccc4)o3)c(=O)oc2cc1O`, the inhibition is 69.9% (active). For the compound `Cc1noc(C)c1S(=O)(=O)N1CCCC(C(=O)Nc2nccs2)C1` (stereo unspecified), the inhibition is 4.3%. Then `O=C(c1ccc(Oc2ccc(Cl)cc2)c([N+](=O)[O-])c1)N1CCCC1`, with -4.37%.

On to `CCCOc1ccc(C(=O)C(CCC(CNCC)C(=O)c2ccc(OCCC)cc2)CNCC)cc1` (stereo unspecified), for which the inhibition is 103% (active). For `COc1cccc2cc(C(N)=O)/c(=N\NC(=O)c3ccccc3)oc12`, the inhibition is 91.4% (active). The same measure for `O=C(c1ccco1)N1CCN(C(=O)C2CCCN(S(=O)(=O)c3cccc4nsnc34)C2)CC1` (stereo unspecified): 62.4% (active). Then `N/C(Cc1ccc([N+](=O)[O-])cc1)=N\OC(=O)COc1ccc2ccccc2c1`, with -1.78%. Then `Cc1ccc(NC(=O)Nc2ccc3oc(C)nc3c2)cc1`, with -4.94%.

Regarding `Cc1cc(C)nc(S/C=C/C(=O)c2ccccc2)n1`, the inhibition was 93.2% (active).

On to `Cc1ccc(S(=O)(=O)C(C#N)c2nc3ccccc3nc2N2CCCC2)cc1C` (stereo unspecified), for which the inhibition is 12.6%. Then `CCc1ccc(C(CNc2nc(C(F)(F)F)nc3ccccc23)N(C)C)cc1` (stereo unspecified), with 9.86%. Then `COc1ccc(-n2c(-c3ccc(Cl)cc3)n[nH]c2=S)c(OC)c1`, with 0.97%. The same measure for `CNC(=O)NCCN1CCCC1=O`: -16.3%.

As for `C/C(=N/OC(=O)c1cccc(C(F)(F)F)c1)c1cnccn1`, the inhibition is -1.14%. Then `Cc1ccc(S(=O)(=O)N2[C@@H](c3cccc4ccccc34)C(C(=O)O)=C[C@H]2C(C)(C)C)cc1`, with 14.3%; and `O=C(CCc1ccccc1)Nc1nn[nH]n1`, with -6.61%. Take `C=CCn1c(SCc2nnc(-c3ccccc3)o2)nnc1C(O)c1ccccc1` (stereo unspecified): the inhibition was -3.86%. Then `CN(C)C1CN(Cc2cn(Cc3ccccc3)nn2)S(=O)(=O)C1` (stereo unspecified), with 7.88%.

Take `CC1CCc2sc3nc(N4CCN(CCO)CC4)n4ncnc4c3c2C1` (stereo unspecified): the inhibition is -63.4%.

On to `CCOC(=O)N1CCC(NC(=O)c2ccc3nc(N4CCOCC4)sc3c2)CC1`, for which the inhibition is 18.3%. The same measure for `CCN1CCN(CCNC(=O)c2ccc3c(c2)NC(=O)/C(=C\c2cccc(Cl)c2)S3)CC1`: -66.6%; for `O=C(CNS(=O)(=O)c1cccc(C(F)(F)F)c1)Nc1ccccc1F`: -3.29%; for `CC1(C(=O)NS(=O)(=O)c2ccccc2)CCN1C(=O)C1CCCCC1` (stereo unspecified): -10.4%. On to `Cc1cc(C(=O)COc2ccccc2Cl)c(C)n1C1CC1`, for which the inhibition was -10.6%. The same measure for `COc1cccc(C2c3[nH]c4ccccc4c3CCN2Cc2cccc(C)n2)c1` (stereo unspecified): 1.39%. Then `COc1ccc(-n2ncc3c(N4CCCc5ccccc54)ncnc32)cc1`, with 58.1% (active). Take `CC(C)c1ccccc1OCC(O)CN(CC(O)COc1cccc2ccccc12)C(C)C` (stereo unspecified): the inhibition is -15%. Then `CN(c1ccccc1)S(=O)(=O)c1cc(C(=O)Nc2nc3ccccc3[nH]2)ccc1Cl`, with 78.9% (active); and `COC[C@@H]1NS(=O)(=O)c2ccc(Br)cc2O[C@H]1c1ccccc1`, with 6.78%; and `CC(=O)N1CCN(CC(C)(C)NS(=O)(=O)c2ccc(C)cc2)CC1`, with 14%. In the case of `CC1CC(C)CN(S(=O)(=O)c2ccc(C(=O)NN3CCOCC3)cc2)C1` (stereo unspecified), the inhibition is 15.8%. Then `COc1ccc2oc(N)nc2c1`, with -11.6%. On to `CCN1CCN(C(=O)CCN2C(=O)c3ccccc3C2=O)CC1`, for which the inhibition is -7.32%. The same measure for `O=C(CN1CCN(c2ccccc2F)CC1)c1ccc2c(c1)OCO2`: -7.75%.

For the compound `CCOc1ccc(CCNC(=O)COC(=O)C2CCN(c3ccc(C(F)(F)F)cn3)CC2)cc1OCC`, the inhibition was 6.43%. The same measure for `CCc1ccc(NC(=O)Nc2ccncc2)cc1`: -5.44%; for `O=C(CN1CCOC1=O)N1CCCC(Nc2ccc(F)c(F)c2)C1` (stereo unspecified): -4.67%; for `CCCCc1ccc(S(N)(=O)=O)cc1`: -10.5%.

Turning to `Cc1ccc(Cc2c(-c3ccc(Cl)cc3)nc3c4ccccc4ccn23)cc1`, the inhibition was 22%. Take `COc1ccc(S(=O)(=O)N2CCOCC2)cc1NC(=O)CC1CC2CCC1C2` (stereo unspecified): the inhibition was 3.62%. Then `COc1ccc(CNC(=O)COC(=O)CCS(=O)(=O)c2ccc(C)cc2)cc1OC`, with -0.44%; and `CC(=O)c1c(C)n([O-])c2ccccc2[n+]1=O`, with -13.5%. Then `COc1ccc(C(C#N)=C2C=CC(=NO)c3ccccc32)cc1`, with 88% (active).

`CC(=O)C1=CCC(c2ccccc2)N(S(=O)(=O)c2ccc(C)cc2)C1` (stereo unspecified): the inhibition was 15.7%. On to `Clc1ccc(COn2c(-c3ccc(Cl)cc3Cl)nc3ncccc32)cc1`, for which the inhibition was 11.7%. The same measure for `CC(Sc1ncnc2c1cnn2-c1ccccc1)C(=O)Nc1ccc(N2CCOCC2)cc1` (stereo unspecified): -20.4%; for `Cc1cc(Cl)c(S(=O)(=O)N(C)C)cc1OCC(N)=O`: 12.6%; for `Cc1sc(NC(=S)NC(=O)c2cccs2)nc1-c1ccc(CC(C)C)cc1`: -5.35%.

For the compound `CC(C)NC(=O)c1ccccc1S(=O)c1ccccc1C#N` (stereo unspecified), the inhibition was 3.58%. The same measure for `CCN(CCn1cccn1)C(=O)CC1C(=O)NCCN1Cc1cccc(OC)c1OC` (stereo unspecified): 68.3% (active). Consider `COC(=O)COc1ccc(S(=O)(=O)N2CCOCC2)cc1`, for which the inhibition is 12.7%. The same measure for `CC(=O)N(Cc1cc(=O)[nH]c2ccccc12)c1ccc(C)cc1C`: 4.2%; for `Clc1cccc(N=C2NN=C(c3ccc4c(c3)OCCO4)CS2)c1`: 84.4% (active); for `COc1cc2nnn(-c3ccncc3)c2cc1OC`: 1.57%.

Take `COC(=O)c1ccc2c(c1)S(=O)(=O)NC2C` (stereo unspecified): the inhibition is -6.18%.

Take `Cc1ccc(N(CC(=O)NC2CCCCC2)C(=O)CCCC(=O)Nc2ccccn2)c(C)c1`: the inhibition was -5.23%.
